# Assay outcomes: PubChem BioAssay, National Center for Advancing Translational Sciences (NCATS)
# MCF10A rereplic: A quantitative high throughput screen for small molecules that induce DNA re-replication in MCF 10a normal breast cells; AID 624296, 2012; MCF 10A DNA re-replication, Hoechst nuclear intensity, 48 h; 350,000 compounds, 2.9% hits; Potency, µM (series often up to 46.1 µM), without a hit: top-dose activity, positive = re-replication, most hits filed as activators; note: potency is the fitted concentration of half-maximal effect; % of control where 0% means no effect; nearly all actives have a fitted effect of over 50% in size
# TDP1 cell CPT: qHTS for Inhibitors of human tyrosyl-DNA phosphodiesterase 1 (TDP1): qHTS in cells in presence of CPT; chicken DT40 Tdp1-/-;hTDP1 cells + 20 nM CPT, ATP luminescence, 48 h; Potency, µM (doses to about 46.2 µM), without a hit: at the highest dose activity change, negative = growth inhibition, usual class: inhibitors; 420,000 compounds, 12% hits; note: potency is the fitted concentration of half-maximal effect; % is set by controls: 0 for no effect and ±100 for the full control effect; nearly all actives have a fitted effect of over 55% in size
#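 Cell growth measured by CellTiter-Glo luminescence after a minimum 48 h, 37 C compound exposure with 20 nM CPT in Tdp1-knockout DT40 cells stably expressing hTDP1, seeded 400/well; qHTS titration format.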
# IL1B secr inh: qHTS for Inhibitors of Inflammasome Signaling: IL-1-beta AlphaLISA Primary Screen | THP-1 LPS/ATP IL-1B secretion, AlphaLISA, 16 h; active compounds read low | activity change, % at 57.5 µM | 360,000 compounds, 4.7% hits; in the data active = activity change below about -50%; inconclusive = mostly about -30% to -49%; note: % is set by controls: 0 for no effect and ±100 for the full control effect
#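 THP-1 cells pretreated 1 hr with compounds (up to 57.5 uM final), then stimulated with LPS (250 ng/mL final) plus ATP (1.25 mM final); secreted IL-1B measured by AlphaLISA after 16 hr, decreased signal indicating inhibition.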
# BCR signal inh: qHTS Assay to Find Inhibitors of Chronic Active B-Cell Receptor Signaling | ABC-DLBCL IkBa-CBG/CBR reporter, luminescence ratio, 4 h | Potency, µM (highest dose often 46.1 µM), inactives show at the top dose activity change, negative = inhibition, actives largely listed as inhibitors | 340,000 compounds, 0.05% hits | AID 493014, 2011; active = well fitted inhibition curve with a large enough effect in the signal ratio, with a control signal flat, not every such curve was filed as active; inconclusive = small, poorly fitted or top-dose-only effect, or effect the other way, or a change in a side signal; the % refers to the signal ratio;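 note: potency is the fitted concentration of half-maximal effect; plate controls were basal doxycycline-induced cells for no effect and cells given 10 µM MG132 for full effect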
#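 TMD8 human ABC-DLBCL cells with doxycycline-inducible IκBα–green luciferase fusion and unfused red luciferase, in 0.5% FBS medium; compounds up to 46 uM, 4 h at 37C. Green/red luminescence ratio, filter-overlap corrected, fitted to concentration-response curves.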
# DT40 TDP1 no CPT: qHTS for Inhibitors of human tyrosyl-DNA phosphodiesterase 1 (TDP1): qHTS in cells in absence of CPT | DT40 Tdp1-/- hTDP1 cells, no CPT, ATP luminescence, 48 h | Potency, µM (top dose mostly 46.2 µM), without a hit: at the top dose activity change, negative = growth inhibition, actives largely listed as inhibitors | 420,000 compounds, 15% hits | AID 686978, 2013; note: potency is the fitted concentration of half-maximal effect; % is set by controls: 0 for no effect and ±100 for the full control effect; nearly all actives have a fitted effect of over 55% in size
#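 Chicken DT40 Tdp1-/- cells complemented with human TDP1, screened without camptothecin (DMSO vehicle only), 400 cells/well. Compounds pin-transferred, cells incubated at 37 °C for at least 48 hr. Growth read as ATP-dependent luminescence (CellTiter-Glo, 30 min at RT).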
# SW480 rereplic: A quantitative high throughput screen for small molecules that induce DNA re-replication in SW480 colon adenocarcinoma cells | 340,000 compounds, 1.8% hits | Potency, µM (titrated, usually from 46.1 µM), inactives show top-dose re-replication activation, usual class: activators | SW480 DNA re-replication, Hoechst DNA content imaging, 48 h; note: potency is the fitted concentration of half-maximal effect; % of control where 0% means no effect; nearly all actives have a fitted effect of over 55% in size
#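 Image-based DNA-content assay: after two days of treatment, nuclei were labelled with the DNA dye Hoechst and imaged, and hits were compounds raising the count of nuclei showing high fluorescence intensity.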
# * marks the source's active call; other numbers are inactive results; ? = inconclusive; . = not tested or not shown; [ ] = dose if it differs, or a comment. Sampled rows, rich in hits. Any-hit rate of the full collection: about 19%. Unless noted, calls come from the whole dose curve; as a rule, active = well fitted curve in the direction sought with a large enough effect; inconclusive = small, poorly fitted or top-dose-only effect, or another doubt; inactive = no such curve, though single readings can be large; an effect the other way counts as inactive or inconclusive.
SMILES,MCF10A rereplic,TDP1 cell CPT,IL1B secr inh,BCR signal inh,DT40 TDP1 no CPT,SW480 rereplic
C#CCOc1ccc(Cl)cc1/C=C1/C(=O)ON=C1C,15%,23µM*,50,2%,?,?
O=C(c1nc2ccccn2c1CN1CCCC(OCc2ccccc2)C1)N1CCCC1 (centres undefined),6%,-8%,5,0%,?,12%
CCN(C(=O)N(CC)c1ccccc1)c1ccccc1,?,-14%,17,-4%,?,-2%
Cc1ccc(C(C)C)c(OCCCNCc2cccnc2)c1,-2%,?,-6,-3%,?,9%
N#CC1=C(N)C(C#N)(C#N)C(c2ccncc2)C2CN(C(=O)OCc3ccccc3)CC=C12 (centres undefined),?,21µM*,?,?,16µM*,?
CCOC(=O)c1cnc2c(C)cccc2c1Nc1ccc(N2CCOCC2)cc1,?,.,.,2%,.,-1%
CCOc1ccc(-c2c(C)nn3c(C)c(C(=O)Nc4ccccc4C(=O)OC)cnc23)cc1OCC,.,?,.,.,-17%,.
O=C(O)C1CCCC2CN3CCc4c([nH]c5ccccc45)C3C(O)C21 (centres undefined),-1%,-73%,21,?,?,1%
COc1ccc(C(=O)NCc2nnc(SCC(=O)Nc3ccccc3)n2-c2ccccc2)cc1,.,?,.,.,-23%,.
O=C(NC1CC2CCCC(C1)N2C(=O)Nc1ccc(Cl)c(C(F)(F)F)c1)C1CC1 (centres undefined),14%,?,-24,1%,16µM*,0%
Cc1cc(C)nc(NC(=O)/C=C/c2ccccc2Cl)c1,-23%,-5%,?,?,?,-2%
COc1cccc(Cn2cnc3c2c(=O)n(C)c(=O)n3C)c1,.,12µM*,.,.,12µM*,.
O=C(NCCCN1CCCC1=O)C1CCN(S(=O)(=O)c2cc(C(F)(F)F)ccc2Cl)CC1,1%,15µM*,-7,?,?,-17%
O=C1OC(N2C(=O)CC[C@H]2C(=O)Nc2cccc(F)c2)c2ccccc21 (some centres undefined),-57%,3%,10,0%,7%,4.1µM*
COc1ccc2cc3c(N)c(C(=O)N4CCCC4)sc3nc2c1,16%,?,-69*,?,21µM*,-11%
CC(=O)c1ccc[n+](CC(=O)c2ccc(F)cc2)c1,.,-8%,.,.,-1%,.
CCn1cc(C(=O)NCc2ccccc2)c(=O)c2cc(S(=O)(=O)N3CCOCC3)ccc21,.,-21%,.,.,-12%,.
Cc1ccc(C(C)C)c(OCCNS(C)(=O)=O)c1,-1%,5%,11,.,-1%,-7%
O=C(CC1N=C2c3ccccc3N=C(SCc3cccc(F)c3)N2C1=O)NC1CCCCC1 (centres undefined),.,?,.,17%,?,.
CC(C(=O)c1ccc(-c2ccccc2)cc1)[n+]1cccc(C(N)=O)c1 (centres undefined),-2%,11%,7,7%,-10%,-42%
CC(=NNC(=S)N1CCN(C2CCCCCC2)CC1)c1ccccn1,16µM*,0.065µM*,-98*,.,0.037µM*,?
COc1ccc(C2C(C(=O)Nc3ccc(C)cc3C)=C(C)Nc3nc(SC)nn32)cc1OC (centres undefined),.,-11%,.,.,-14%,.
